# Experimental data taken from the supplement of paper PMC6555819.
# Experiments:
# Assay in all cases: PBM binding z-score (relative to random genomic background probes); higher = stronger binding; sequences stand for … in GC…GCGATTGACAGCGTAGAATGAAGG
# [1] = test system: FXR:RXRa (NR concentration 270 nM, RXRa partner concentration 90 nM)
# Method in brief: (§1)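 The probes on custom Agilent 4×180K protein-binding microarrays were double-stranded, with 34-nt variable regions bearing direct-repeat seeds, single-nucleotide variants, half-site ablations and random human genomic background sequences. Incubation lasted 1 h with ligand-free nuclear receptor dimers in PBS pH 7.4, 2% milk, 0.02% Triton X-100, 1 mM DTT, 0.2 mg/mL BSA and 0.4 mg/ml salmon testes DNA. Antibodies against each partner (one per run) detected bound dimers, and fluorescence scans were regression-normalized. Binding z-scores take the random background probes as reference.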
# [2] = test system: LXRa:RXRa (NR concentration 270 nM, RXRa partner concentration 90 nM)
# Method in brief: as §1
# [3] = test system: LXRa homodimer (NR concentration 270 nM)
# Method in brief: as §1
# [4] = test system: LXRb:RXRa (NR concentration 270 nM, RXRa partner concentration 90 nM)
# Method in brief: as §1
# [5] = test system: LXRb homodimer (NR concentration 270 nM)
# Method in brief: as §1
# [6] = test system: PPARa:RXRa (NR concentration 270 nM, RXRa partner concentration 90 nM)
# Method in brief: as §1
# [7] = test system: PPARg:RXRa (NR concentration 180 nM, RXRa partner concentration 90 nM)
# Method in brief: as §1
# [8] = test system: PPARg:RXRa 270nM:90nM, anti-RXR (NR concentration 270 nM, RXRa partner concentration 90 nM)
# Method in brief: as §1
# [9] = test system: PPARg:RXRa 30nM:10nM, anti-RXR (NR concentration 30 nM, RXRa partner concentration 10 nM)
# Method in brief: as §1
# [10] = test system: PPARg:RXRa 90nM:30nM, anti-RXR (NR concentration 90 nM, RXRa partner concentration 30 nM)
# Method in brief: as §1
# [11] = test system: PPARg:RXRa DBDmut IVT, anti-RXR (DBD mutation: RXRa K156A/R161A, NR concentration 270 nM, RXRa partner concentration 90 nM)
# Method in brief: as §1
# [12] = test system: PPARg:RXRa IVT, anti-PPARg (NR concentration 270 nM, RXRa partner concentration 90 nM)
# Method in brief: as §1
# [13] = test system: PPARg DBDmut:RXRa IVT, anti-PPARg (DBD mutation: PPARg1 K132A/R137A, NR concentration 270 nM, RXRa partner concentration 90 nM)
# Method in brief: as §1
# [14] = test system: PPARg DBDmut IVT, anti-PPARg (DBD mutation: PPARg1 K132A/R137A, NR concentration 270 nM)
# Method in brief: as §1
# [15] = test system: PPARg homodimer (NR concentration 180 nM)
# Method in brief: as §1
# [16] = test system: PXR:RXRa (NR concentration 270 nM, RXRa partner concentration 90 nM)
# Method in brief: as §1
# [17] = test system: PXR homodimer (NR concentration 270 nM)
# Method in brief: as §1
# [18] = test system: RARa:RXR (NR concentration 270 nM, RXRa partner concentration 90 nM)
# Method in brief: as §1
# [19] = test system: RARa homodimer (NR concentration 270 nM)
# Method in brief: as §1
# [20] = test system: RARb:RXRa (NR concentration 270 nM, RXRa partner concentration 90 nM)
# Method in brief: as §1
Sequence,PBM binding z-score [1],PBM binding z-score [2],PBM binding z-score [3],PBM binding z-score [4],PBM binding z-score [5],PBM binding z-score [6],PBM binding z-score [7],PBM binding z-score [8],PBM binding z-score [9],PBM binding z-score [10],PBM binding z-score [11],PBM binding z-score [12],PBM binding z-score [13],PBM binding z-score [14],PBM binding z-score [15],PBM binding z-score [16],PBM binding z-score [17],PBM binding z-score [18],PBM binding z-score [19],PBM binding z-score [20]
AATACAGGGCCATCGTAGGCCAGAGTACGCACAG,0.0639,0.221,-0.132,-0.283,-0.499,0.0726,0.954,-0.0465,-0.14,-0.0369,0.0782,0.608,0.846,-0.0733,-0.388,-0.255,-0.169,-0.00731,0.00973,0.931
TCTCGGAGGACGCGAAGGTCAGAGCTTTCCAGAG,0.524,0.815,-0.319,0.715,-1.33,1.69,-0.182,1.06,1.62,1.21,0.846,-0.0947,-1.23,-1.47,0.0628,1.33,-0.286,1.61,-0.357,2.7
CCTCGGAGGACAACTGGAGGTCAGAGCTGCCAGA,1.53,3.1,5.05,1.94,-0.251,1.99,0.231,0.569,-0.723,0.0567,0.198,0.595,-1.19,-1.87,2.05,2.52,0.545,2.84,0.162,3.07
CCTATTTGGTCAGGAGGTCACACACCGGATATGA,3.94,3.62,2.35,3.64,1.25,4.34,3.42,4.03,1.66,3.23,1.91,3.3,1.63,0.887,3.54,4.35,1.72,4.86,2.56,3.94
ATCGATAGGTCGAGGTGAGTATAGAGAAAGGGAA,0.48,0.636,-0.293,0.566,-0.118,2.02,0.873,0.711,0.245,0.369,-0.366,1.03,0.292,0.326,0.276,0.415,-0.0359,0.853,0.359,1.94
GCTCGGAGGACAAGGTCATAGCTTTGTCCGTAGA,4.1,3.71,0.47,2.77,-0.053,4.08,2.43,3.37,0.472,2.08,0.27,1.58,-0.805,-1.25,1.11,3.46,0.287,3.71,-0.351,3.79
TTTTGTAGATCAAGCAGGTTAAGAAAGCCTGAGT,-0.215,-0.0979,0.00472,0.194,-0.0652,0.567,-0.416,0.238,0.224,-0.0432,0.762,1.22,1.82,1.21,0.487,0.303,0.386,0.469,0.538,0.329
AGAATGAGGTTAGGATCAGGGAAACAGAATACAT,0.875,0.506,-0.0173,1.16,0.0197,2.19,1.11,1,0.649,0.78,1.28,1.5,1.12,0.953,1.27,0.668,0.603,0.932,1.08,1.37
AGTCAAAGTTCACTAGGAAACGTAAGATTCAGCT,5.38,5.47,2.41,2.89,0.822,4.1,5.8,6.01,2.93,5.11,0.0474,2.6,1.13,0.557,2.18,3.61,2.13,2.66,0.899,4.84
TGGCCTAGGTCAGATCGGGCCAGTATACGCTATA,2.31,0.419,-0.777,0.152,-1.29,1.39,0.44,0.442,-0.693,-0.369,-0.485,1.03,-1.16,-1.38,-0.396,0.928,-0.757,0.548,-1.18,2.85
GCTTCTAGGTCAGGTTGGTCAGCTAACGGGTACG,1.94,1.19,-0.092,1.17,1.34,2.57,3.16,3.17,0.647,2.22,6.57,5.9,1.46,0.392,1.61,0.562,0.241,1.26,0.169,3.53
GCTGCTAGGTCAGGTTGGGCAGCTAACGGGTACG,1.01,0.624,-0.384,0.136,-0.285,0.991,0.332,0.824,-0.181,0.136,2.83,1.93,-0.639,-0.804,0.77,-0.238,-0.455,0.335,-0.329,3.17
GGAACGAGGGCAAAGTTAATAGCATCTGTCGACG,1.04,0.812,-0.00751,0.878,-0.23,3.62,5.8,6.25,4.67,6.67,4,4.19,0.116,-0.54,0.877,1.19,0.225,1.24,0.00739,2.55
TCTTGTAGATCAATAGAGGTTAAGCAAGTGCGCT,0.958,2.62,0.281,1.34,-0.1,2.08,0.0342,1.71,2.75,2.4,1.66,1.19,0.792,-0.371,0.43,3.72,0.269,1.89,0.018,0.837
